TRHR ag – qHTS for Small Molecule Agonists and Allosteric Enhancers of Human TRH Receptor: Primary Screen for Agonists; Thyrotropin-releasing hormone receptor (Homo sapiens), P34981; TRHR cells, calcium flux fluo-8, FDSS agonist mode; activation, % at 2 µM; 360,000 compounds, 0.18% hits; AID 493084, 2011; note: 0% is about no effect
Target sequence (P34981 whole entry, looked up): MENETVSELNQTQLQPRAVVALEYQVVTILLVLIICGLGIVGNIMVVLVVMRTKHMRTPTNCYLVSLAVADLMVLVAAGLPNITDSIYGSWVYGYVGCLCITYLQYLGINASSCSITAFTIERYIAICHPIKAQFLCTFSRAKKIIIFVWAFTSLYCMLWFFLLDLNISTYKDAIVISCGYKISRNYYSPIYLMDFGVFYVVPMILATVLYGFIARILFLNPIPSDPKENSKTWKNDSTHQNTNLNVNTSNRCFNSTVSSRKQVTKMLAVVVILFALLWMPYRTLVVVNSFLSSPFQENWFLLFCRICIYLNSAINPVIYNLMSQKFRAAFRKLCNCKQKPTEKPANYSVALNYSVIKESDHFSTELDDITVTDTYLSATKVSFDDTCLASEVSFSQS
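TRHR-expressing cells loaded with fluo-8 calcium dye; 23 nL library compound pin-transferred, kinetic FDSS fluorescence (Ex 480/Em 530) recorded about 180 s for agonist-induced calcium release, before a 10 nM TRH EC20 addition for potentiator mode.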
D1 PAM – Potentiators of Human D1 Dopamine Receptor: qHTS; D(1A) dopamine receptor (Homo sapiens), P21728; HEK293 TREx D1 cells, calcium flux, dopamine EC20 potentiation; potentiation, % at 10 µM; 360,000 compounds, 0.036% hits; in the data active = potentiation above about 30%; note: 0% is about no effect
D1 antag – Antagonist of Human D 1 Dopamine Receptor: qHTS. D(1A) dopamine receptor (Homo sapiens), P21728. HEK293 TREx D1 cells, calcium flux, dopamine EC80; hits give low values. activity change, negative = inhibition, % at 10 µM. 360,000 compounds, 3.2% hits; in the data active = activity change below about -30%; note: % is set by controls: 0 for no effect and ±100 for the full control effect
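Calcium flux readout: force-coupled, inducible Hek293 Trex D1 line, cells induced overnight at 30 C with tetracycline, dye-loaded 30–90 min at RT. Antagonism scored against EC80 dopamine challenge given 180 s after compound.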
TRHR enhancer – qHTS for Small Molecule Agonists and Allosteric Enhancers of Human TRH Receptor: Primary Screen for Enhancers | Thyrotropin-releasing hormone receptor (Homo sapiens), P34981 | TRHR cells, fluo-8 calcium fluorescence, EC20 TRH enhancement | enhancement, % at 2 µM | 360,000 compounds, 0.66% hits | AID 493056, 2011; in the data active = enhancement above about 30%; note: 0% is about no effect
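Enhancer read-out: after compound pinning and an initial kinetic agonist-mode read, an EC20 of TRH (10 nM final) was injected and fluo-8 calcium signal (Ex 480/Em 530) followed at 1 s/cycle for 100 cycles in TRHR-expressing cells.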
D1 ag – Allosteric Agonists of the Human D1 Dopamine Receptor: qHTS; HEK293 T-REx D1 cells, calcium flux, agonist mode; 360,000 compounds, 1% hits; D(1A) dopamine receptor (Homo sapiens), P21728; activation, % at 2 µM; AID 504660, 2011; note: 0% is about no effect
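Agonism was scored from calcium flux recorded over 180 s (1 read/s) after pintool compound addition, following a 10-cycle baseline. Cells were inducible force-coupled HEK293 TREx D1, plated overnight at 30 C and loaded with no-wash calcium dye.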
The depositor's hits bear a star; nt = no result given. An excerpt weighted towards active compounds, which were near 4.7% of everything screened. Cut-off read from the data, not from the text of the source, unless noted: active = activation above about 30%; inactive = the rest.

SMILES | TRHR ag | D1 PAM | D1 antag | TRHR enhancer | D1 ag
O=C(CCc1ccccc1)NC1CC(=O)N(c2cccc(F)c2)C1 (stereo not drawn) | 0.3 | 0.7 | nt | 36.9* | -1.3
COc1cc(C(=O)Nc2ccc3oc(-c4ccccc4)nc3c2)cc(OC)c1OC | 0.5 | 0.9 | 3.0 | -2.0 | -1.0
O=S(=O)(NCCc1csc2nc(-c3ccc(F)cc3)nn12)c1ccc(Oc2ccccc2)cc1 | 0.2 | 0.7 | nt | -4.5 | 7.5
CCC(C)(C)NC(=O)C(c1ccc(OC)cc1)N(Cc1cccs1)C(=O)CCC(=O)Nc1cc(C)on1 (stereo not drawn) | -0.5 | -9.2 | -35.5* | -2.7 | 0.2
Cc1ccc(-n2cnc3cc(C(=O)NC4CCCCCC4)ccc32)c(C)c1 | -0.4 | -1.6 | -18.6 | -2.9 | 1.6
COc1ccc2ccccc2c1/C=N/NC(=O)c1ccc(C)nc1 | -0.8 | 2.6 | -0.7 | 4.5 | -0.3
COc1ccc(CN(C)S(=O)(=O)c2nnc(NC(=O)C(C)C)s2)cc1OC | 0.9 | -1.2 | -26.2 | 2.5 | 17.1
Cc1ccc(Cn2nc(C)c(NC(=O)c3nn(C)cc3Cl)c2C)cc1 | -0.7 | 6.6 | -4.7 | -8.4 | 1.5
COc1ccccc1-c1noc2ncnc(Nc3ccccc3C)c12 | 16.7 | 4.3 | -8.3 | -3.9 | 3.7
CC(C)OC(=O)c1c2c(n3ccccc13)C(=O)c1ccccc1C2=O | 74.7* | -8.2 | 15.3 | 1.7 | 254.5*
O=C(Nc1ccccc1N1CCCC1)c1cccc(Cl)c1Cl | -0.7 | -1.6 | -31.7* | -7.6 | 1.7
CCCN(CCC)C(=O)c1c[nH]c2ccc(S(=O)(=O)N(C)c3ccc(OCC)cc3)cc2c1=O | 0.2 | 0.7 | 8.0 | -1.0 | 2.6
Cc1ccc(C2CC(=O)Nc3cc4c(cc32)OCCO4)cc1Br (stereo not drawn) | 0.2 | -2.1 | -6.2 | 4.3 | 4.4
Cc1ccc(C(=O)Nc2nnc(SCc3cc(=O)c4c(C)ccc(C)c4[nH]3)s2)cc1 | -0.7 | 1.4 | -3.4 | 0.7 | 0.5
Nc1ccc2nc3c(=O)n(CCc4ccccc4)c(=O)[nH]c3nc2c1 | 164.0* | 1.9 | -10.1 | 58.0* | 435.2*
CC(C)c1nc2ccc(C(=O)NCCCN3CCN(c4ccccc4F)CC3)cc2o1 | -0.2 | -5.2 | -29.4 | -1.5 | 3.3
CCCC(=O)N1CCc2cc(OC)c(OC)cc2C1COc1ccc2c(C)cc(=O)oc2c1 (stereo not drawn) | -0.4 | 1.8 | -0.6 | 4.8 | -0.2
O=C(Nc1ccccc1Sc1ccccc1)c1ccc(F)cc1 | -0.3 | -3.0 | 0.7 | -0.2 | 1.9
CC(=O)NCC(=O)OCC(=O)Nc1ccc(C(C)=O)cc1 | -0.8 | 4.5 | -30.8* | 13.0 | 5.3
Cc1ccc(NC2=CC(=O)CC(C)(C)C2)cc1F | -0.2 | 0.6 | -18.4 | -1.3 | -0.2
COc1cccc(-c2nnc(-c3cc4cc(Cl)ccc4oc3=O)o2)c1 | 0.8 | -3.1 | 30.7 | -5.1 | 0.9
CCCCOC(=O)c1ccc(NC(=O)/C(C#N)=C/c2ccc(-c3ccccc3)o2)cc1 | 47.3* | 7.1 | -0.2 | 7.0 | 127.5*
O=C(NCc1ccccc1Cl)C1CCCN(S(=O)(=O)c2cnc[nH]2)C1 (stereo not drawn) | 0.3 | nt | -44.2* | -8.0 | 3.4
Cc1cc2c(s1)c1cnn(Cc3ccc(S(C)(=O)=O)cc3)c(=O)c1n2C | -0.8 | 13.0 | -2.1 | -1.3 | 6.7
CN(C)c1nc(N(C)C)n(C(=O)c2ccc(F)cc2)n1 | 0.0 | -3.5 | -33.3* | -3.7 | 4.3
SMILES | TRHR ag | D1 PAM | D1 antag | TRHR enhancer | D1 ag
Cc1ccc(Cl)cc1N1CCN(C(=O)c2ccc(C)c(-n3c(C)nc4cccnc43)c2)CC1 | -1.0 | 2.8 | -32.3* | 0.3 | 69.4*
CCOc1ccc(OCc2cccc(C(=O)Nc3ccc(CN4CCCCC4)cc3)c2)cc1 | 2.9 | -8.8 | -30.5* | -2.5 | 37.6*
CCC(C(=O)OCC(=O)N1CCN(S(=O)(=O)c2ccc(C)cc2C)CC1)c1ccccc1 (stereo not drawn) | 0.7 | nt | -2.7 | -4.8 | 48.9*
COCCNC(=O)/C(C#N)=C/c1c(N2CCN(C)CC2)nc2c(C)cccn2c1=O | 0.2 | -5.5 | -25.4 | 4.9 | 1.8
Oc1c(C=C2N=c3ccccc3=N2)sc(=S)n1C1CCCC1 | -0.2 | 8.0 | -71.1* | -0.8 | 5.3
Cc1ccc(NC(=O)CN(C)C(=O)CSc2nc3ccccc3c(=O)n2Cc2ccco2)cc1 | -0.2 | -1.7 | -33.2* | 0.8 | 2.5
O=C(COc1ccc2c(c1)OCO2)Nc1cccc(F)c1 | -0.4 | nt | -43.8* | -4.3 | 3.3
CC(C)NC(=O)C1CCCN(S(=O)(=O)c2cccs2)C1 (stereo not drawn) | -0.2 | -2.1 | -5.2 | 4.9 | 3.2
Cc1ccc(CNC(=O)C2CCCN(c3ncnc4onc(-c5ccc(F)cc5)c34)C2)cc1 (stereo not drawn) | -0.8 | -2.2 | 7.7 | -7.9 | 2.2
Cc1ccc(S(=O)(=O)NCC(=O)NC2CCCC2)cc1 | -0.4 | -4.0 | 7.7 | -1.3 | -0.5
COc1ccc(N2CC3=C(C2=O)C(c2ccc(O)c(OC)c2)NC(=O)N3C)cc1 (stereo not drawn) | -0.8 | -0.9 | 2.3 | -3.7 | -0.1
CCC(CO)Nc1ncnc2onc(-c3ccc(F)cc3)c12 (stereo not drawn) | -0.1 | -1.9 | 4.6 | 39.6* | 1.0
COc1ccc(CCNC(=O)CCCn2c(=O)c3ccccc3n(Cc3ccccc3)c2=O)cc1OC | -2.7 | 0.3 | -20.6 | -18.8 | 0.7
COC(=O)C1=C(C)NC(=O)NC1c1c(O)ccc2ccccc12 (stereo not drawn) | 0.2 | -1.4 | 8.5 | 35.3* | 0.7
COc1cccc(OC)c1OCC(O)CN1CCN(c2ccccc2F)CC1 (stereo not drawn) | -1.1 | -5.7 | -18.1 | 2.0 | 3.8
COc1ccc2c(Sc3ccc(Cl)cc3)c(C(=O)N3CCCCC3)[nH]c2c1 | -1.0 | -2.3 | -19.6 | -0.4 | 0.9
O=C(NCCc1ccccc1)c1ccc2c(c1)CCN2S(=O)(=O)c1ccccc1 | 0.6 | -2.5 | 21.9 | 4.7 | 5.6
COc1cccc(CNC(=O)Cn2c(=O)oc3cc(S(=O)(=O)N4CCCC4)ccc32)c1 | 0.4 | -3.2 | -31.3* | 1.4 | 5.2
COc1ccc(CCNC(=O)C(=O)NCC2OCCN2S(=O)(=O)c2ccc3c(c2)OCCO3)cc1OC (stereo not drawn) | 0.9 | -23.8 | -74.8* | 0.1 | -0.7
COc1ccc2cc1Oc1ccc(cc1)CC1c3c(cc(OC)c4c3Oc3cc5c(cc3O4)CCNC5C2)CCN1C (stereo not drawn) | -1.0 | -11.8 | -40.6* | 1.3 | 5.3
CCN(CC(=O)Nc1ccc(NC(C)=O)cc1)C(=O)CCCN1C(=O)c2ccccc2C1=O | 0.1 | -5.9 | 7.0 | -0.6 | 2.7
Cc1ccc(C(C)NC(=S)NCc2ccc(F)cc2)c(C)c1 (stereo not drawn) | 5.5 | -5.6 | -0.5 | -0.7 | 51.4*
